Tb PYK inh = qHTS of Trypanosoma Brucei Inhibitors | Potency, µM (series often up to 76.8 µM), most hits filed as inhibitors | TbPYK enzyme, Kinase-Glo Plus ATP luminescence, 45 min | pyruvate kinase (Trypanosoma brucei), Q57TT1 | actives 0.12% (n = 410,000); note: nearly all actives have a fitted effect of over 50% in size
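ADP (130 uM final) triggers the TbPYK reaction after compound addition; incubation is 45 min at room temperature. Kinase-Glo Plus is then added and luminescence imaged. Normalized data are fitted to concentration-effect curves.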
Sm TGR block = qHTS Assay for the Inhibitors of Schistosoma Mansoni Peroxiredoxins | purified TGR, DTNB reduction, TNB absorbance 405 nm | Potency, µM (series often up to 114 µM), most hits filed as inhibitors | actives 3% (n = 360,000) | AID 485364, 2010; note: nearly all actives have a fitted effect of over 60% in size
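TGR 20 nM + NADPH 100 uM (dispensed conc.), cpd preinc 15 min RT; start with NADPH (500 uM addition) then DTNB (15 mM addition). Kinetic TNB absorbance, 405 nm filter. Four-parameter Hill fit across titration.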
AMA1-RON2 inh = qHTS for Inhibitors of AMA1-RON; Towards Development of Antimalarial Drug Lead: Primary Screen; Potency, µM (titrated, usually from 58.2 µM), hits mostly inhibitors; AlphaScreen AMA1-biotinylated RON2 peptide binding; actives 0.2% (n = 360,000); Plasmodium falciparum AMA1 (3D7) - RON2 peptide interaction; note: nearly all actives have a fitted effect of over 45% in size
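AMA1 (3D7) with his tag at 25 nM final met compounds first, then biotinylated RON2 peptide at 25 nM; detection used donor plus acceptor beads, 10 µg/mL apiece, read by AlphaScreen after 30 min at room temperature.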
LmPK inhibitor = qHTS Assay for Inhibitors of Leishmania Mexicana Pyruvate Kinase (LmPK); Q27686; purified LmPK, Kinase-Glo ATP luminescence, 1 h; Potency, µM (titrated, usually from 57.5 µM), most hits filed as inhibitors; actives 0.37% (n = 290,000)
Target sequence (Q27686 whole entry, looked up): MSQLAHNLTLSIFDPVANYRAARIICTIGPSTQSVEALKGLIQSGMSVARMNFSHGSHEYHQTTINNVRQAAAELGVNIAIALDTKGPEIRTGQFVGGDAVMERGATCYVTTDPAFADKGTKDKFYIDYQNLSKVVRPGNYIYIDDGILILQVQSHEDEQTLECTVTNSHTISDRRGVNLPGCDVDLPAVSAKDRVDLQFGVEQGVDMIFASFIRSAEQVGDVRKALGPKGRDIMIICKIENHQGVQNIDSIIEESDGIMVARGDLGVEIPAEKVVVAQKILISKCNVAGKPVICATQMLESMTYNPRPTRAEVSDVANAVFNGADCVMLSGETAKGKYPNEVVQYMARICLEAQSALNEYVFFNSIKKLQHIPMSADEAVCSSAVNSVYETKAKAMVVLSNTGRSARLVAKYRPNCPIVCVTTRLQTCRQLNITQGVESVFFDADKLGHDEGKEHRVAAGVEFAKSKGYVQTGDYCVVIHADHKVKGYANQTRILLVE
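ATP generated from ADP (0.1 mM) and PEP (0.5 mM) by 0.1 nM LmPK over 1 h at room temperature (pH 7.2 imidazole buffer) was detected by coupled luciferase luminescence. Values were normalized to uninhibited and no-enzyme wells.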
RE007 growth inh = qHTS Assay for Inhibitors of the HIV-1 protein Vpr; S. pombe RE007 Vpr strain, BacTiter-Glo ATP luminescence, 24 h; Potency, µM (highest dose often 92.2 µM), most hits filed as inhibitors; AID 651644, 2012; actives 0.21% (n = 360,000); active = well fitted falling curve with a large enough effect; inconclusive = small, poorly fitted or top-dose-only effect; inactive = no such curve, though single readings can be large or run the other way; note: nearly all actives have a fitted effect of over 50% in size
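Fission yeast strain RE007, carrying one chromosomally integrated HIV-1 vpr copy, was seeded at OD 0.01 in PMG+AL medium with 23 nL pinned compound. After 24 h at 30 °C and 99% humidity, viability was read by BacTiter-Glo luminescence.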
A number is an active result; . = inactive; ? = inconclusive; / = no result shown; ! = not confirmed by another sample; [ ] = remark or other dose. Hits are enriched below; roughly 3.2% of the tested compounds scored in any of these assays. Unless noted, calls come from the whole dose curve; as a rule, active = well fitted curve in the direction sought with a large enough effect; inconclusive = small, poorly fitted or top-dose-only effect, or another doubt; inactive = no such curve, though single readings can be large; an effect the other way counts as inactive or inconclusive.

SMILES	Tb PYK inh	Sm TGR block	AMA1-RON2 inh	LmPK inhibitor	RE007 growth inh
CC1CCN(Cc2nc(Cl)c3c4c(sc3n2)CCC4)CC1	.	16µM	.	.	.
CCN1C(=O)c2cccc3c(S(=O)(=O)NCc4ccco4)ccc1c23	.	40µM	.	.	.
CC1(C)CC(=O)C(C2C3=C(CC(C)(C)CC3=O)Oc3ccccc32)=C(O)C1 (stereo not drawn)	.	7.94µM	.	.	.
COc1ccc(OC)c(-c2oc3ccccc3c(=O)c2O)c1	.	.	.	.	.
CC[C@@H](C)[C@H](NC(=O)OC(C)(C)C)c1nnc(S(=O)(=O)Cc2cc(C)ccc2C)o1	.	2.8µM	.	.	?
Cc1ccc(S(=O)(=O)c2c(N)n(Cc3ccco3)c3nc4ccccc4nc23)cc1C	.	10µM	.	.	.
Cc1cccc(-c2nc(CS(=O)CC(=O)NCc3cccs3)c(C)o2)c1 (stereo not drawn)	.	.	.	.	.
CCN(CC)CCN1C(=O)C(O)=C(C(=O)c2ccc(C)o2)C1c1ccccn1 (stereo not drawn)	.	/	.	/	.
CCOC(=O)COc1ccccc1/C=C\[N+](=O)[O-]	?	11µM	.	.	32µM
c1ccc(-c2cnnc(-c3ccccn3)n2)cc1	.	/	10µM	/	.
COc1ccc(-c2nc(CS(=O)CC(=O)NCc3ccc4c(c3)OCO4)c(C)o2)cc1OC (stereo not drawn)	.	40µM	.	.	.
CC(C)CCNC(=O)c1ccc(NC(=O)N2CCCCc3ccccc32)cc1	.	.	/	/	/
Cc1c(-c2ccccc2)n(-c2ccccc2O)c2nc3c(c(=O)n(C)c(=O)n3C)n12	.	.	/	/	/
S=C(SSC(=S)N1CCOCC1)N1CCOCC1	3.2µM	/	.	/	.[18.4 µM]
CCN1C(=O)c2cccc3c(S(=O)(=O)NCc4cccnc4)ccc1c23	.	.	.	.	.
CN(C)C(=O)Oc1cccc(-c2cn3cc(Cl)ccc3n2)c1	.	.	.	.	.
Cc1nccn1-c1c2c(c(C#N)c3nc4ccccc4n13)CCC2	.	25µM	.	.	.
CCc1cccc(C)c1NC(=O)c1cn2c3c(ccc(Cl)c3c1=O)OC(C)C2 (stereo not drawn)	.	.	/	/	/
CCn1cc(C(=O)N2CCN(c3ccccc3)CC2)c(=O)c2cc(S(=O)(=O)N3CCCC3)ccc21	.	.	/	/	/
COc1cc(OC)cc(C(=O)NCc2ccc3c(c2)CCN3C(=O)c2ccccc2)c1	.	.	/	/	/
Brc1ccc(-c2csc(N3CCCCC3)n2)cc1	/	.	/	/	/
Cc1ccc2nc(-c3cccc(N)c3)oc2c1	.	.	.	.	.
CCc1nc(SC)ncc1C(=O)N1CCN(c2cc(C)ccc2C)CC1	.	.	/	/	/
O=C(O)c1cc(Nc2cc(Cl)c3nonc3c2[N+](=O)[O-])ccc1O	.	0.1µM	.	.	.
S=C(NCCCn1ccnc1)Nc1ccc(Cl)cc1Cl	.	32µM	.	.	.
SMILES	Tb PYK inh	Sm TGR block	AMA1-RON2 inh	LmPK inhibitor	RE007 growth inh
Cc1ccc2[nH]c(=O)c(C3C(C#N)=C(N)Oc4c3ccc3cccnc43)cc2c1 (stereo not drawn)	.	16µM	.	.	.
CC1=CC(c2ccc(Cl)cc2)n2nc(NS(=O)(=O)c3ccc(C)cc3)nc2N1 (stereo not drawn)	.	32µM	.	.	.
CCOC(=O)c1cnc(SC2CC(=O)N(c3ccccc3)C2=O)nc1N (stereo not drawn)	.	.	.	.	.
O=C(CCC1COc2ccccc2O1)NCc1ccco1 (stereo not drawn)	.	40µM	.	.	.
COC(=O)C1CCN(C2=C(NS(=O)(=O)c3ccc(Cl)cc3)C(=O)c3ccccc3C2=O)CC1	.	?	20µM	.	.
O=C(NNC(=O)c1ccccn1)c1cccc([N+](=O)[O-])c1	.	.	.	.	.
Nc1ccc2c(c1)C(=O)C(=O)c1ccccc1-2	?	.	.	?	25µM
S=c1[nH]c2cc3ccccc3cc2[nH]1	.	8.91µM!	.	.	.
CC(=O)Nc1ccc2nc(-c3ccc(Br)o3)[nH]c2c1	.	25µM	.	.	.
Cc1cccc(NC(=O)c2nc(S(C)(=O)=O)ncc2Cl)c1	.	4.5µM	/	/	/
Cc1ccccc1-c1cc(=O)c2c(O)cccc2o1	.	.	.	.	.
CN(C)S(=O)(=O)c1cccc(NC(=S)Nc2cccc3cnccc23)c1	.	10µM	.	.	.
COC(=O)c1ccccc1S(=O)(=O)N1CCc2nc(-c3ccccc3)c3c(c2C1)CO[C@@H](C)C3	/	/	/	.[11.5 µM]	/
CCOC(=O)c1ccc(NC(=O)c2c(NCc3cc(OC)c(OC)cc3OC)sc3c2CCCC3)cc1	.	.	/	/	/
CCCOc1ccc(/C(O)=C2/C(=O)C(=O)N(CCCN3CCOCC3)C2c2ccncc2)cc1 (stereo not drawn)	/	11µM	/	.	/
Nc1nonc1C(=O)N/N=C/c1ccc([N+](=O)[O-])o1	.	20µM	.	.	.
CC(=O)C1=C(C)OC(N)=C(C#N)C1c1cccc([N+](=O)[O-])c1 (stereo not drawn)	.	14.1µM	.	.	.
CC(=O)/C=C/c1ccccc1	.	/	.	/	.
Nc1ccccc1N=Nc1ccccc1N	.	.	32µM	.	?
O=C(OCn1ncc(Cl)c(Cl)c1=O)c1ccccc1Cl	.	7.1µM	.	.	45µM
Nc1cc(Cl)c2nonc2c1[N+](=O)[O-]	.	1.4µM	.	.	.
COc1cc2c3c(c1)/C(=C1/SC(NC(C)=O)=NC1=O)C(=O)N3C(C)(C)C=C2C	.	40µM	.	.	?
CC(C)CC1C(C#N)=C(N)Oc2n[nH]c(-c3cccs3)c21 (stereo not drawn)	.	.	.	.	.
COc1ccc(C)cc1NC(=O)c1ccc2c(c1)nnn2C1CCCC1	.	.	/	/	/
COC/C=C/C1=CC2=CC(=O)C(C)(OC(=O)c3cnc4ccccc4n3)C(=O)C2=CN1c1ccc(CO)cc1 (stereo not drawn)	/	45µM	/	.	/
COc1ccc(N2CCN(C(=O)c3ccc4c(c3)NC(=O)C(CSCc3cccc(F)c3)N4)CC2)cc1 (stereo not drawn)	/	45µM	/	.	/
